# From PubChem BioAssay
# The source made the active and inactive calls.
# Experiments:
# [1] = test system: Plasmodium falciparum Sir2 (PF13_0152, Sir2A); experiment: pfSir2 binders on small-molecule microarrays, primary screen, biochemical, small-molecule microarray, 635 nm fluorescence (AID 1098); conditions: small-molecule microarray binding, fluorescence 635 nm; higher = more signal;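 further: score merges spot fluorescence intensity with its signal-to-noise ratio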
# [2] = small-molecule microarray binders of probe aDKK1, primary screen, biochemical, biotinylated probe, 635/667 nm fluorescence (AID 1099); conditions: higher = more signal;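 further: score merges 667nm spot fluorescence with signal to noise across triplicate slides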
# [3] = small-molecule microarray binders of probe aCHRDL2, primary screen, biochemical, biotinylated probe, 635/667 nm fluorescence (AID 1100); conditions: higher = more signal
# [4] = splicing luciferase reporter signal modulators, primary screen, spliceosome inhibition project, cell-based, HEK293, splice +/- reporter (AID 1101); conditions: luminescence, 24 h, higher = more signal, called active from +8 up or from −8 down;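 further: HEK293 cells carrying a splicing-competent luciferase reporter gene; test concentration not given here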
# [5] = target: Fibroblast growth factor 10 (Homo sapiens) (UniProt O15520); experiment: FGF10 binders on small-molecule microarrays, primary screen, biochemical, small-molecule microarray, 635 nm fluorescence (AID 1102); conditions: FGF10 binding, fluorescence 635 nm, higher = more signal
# Sequence of Fibroblast growth factor 10 (Homo sapiens) (O15520 whole entry, looked up): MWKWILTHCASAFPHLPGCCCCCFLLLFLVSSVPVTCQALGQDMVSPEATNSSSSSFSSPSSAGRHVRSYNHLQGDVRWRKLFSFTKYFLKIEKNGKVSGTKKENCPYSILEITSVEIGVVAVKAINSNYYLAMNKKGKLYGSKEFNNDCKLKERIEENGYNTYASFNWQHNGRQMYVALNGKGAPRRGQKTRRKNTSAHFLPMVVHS
# [6] = test system: glycogen synthase kinase-3 (GSK3A per assay name; protocol says GSK3B); experiment: GSK3 binders on small-molecule microarrays, primary screen, biochemical, small-molecule microarray, 635 nm fluorescence, GSK3A (AID 1103); conditions: small-molecule microarray binding, fluorescence 635 nm; higher = more signal; further: the record names both GSK3A and GSK3B
# [7] = target: Epidermal growth factor receptor (Homo sapiens) (UniProt P00533); experiment: EGFR binders on small-molecule microarrays, primary screen, biochemical, small-molecule microarray, 635 nm fluorescence (AID 1104); conditions: EGFR binding, higher = more signal;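 further: score merges 667 nm emission intensity with spot signal to noise over triplicate slides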
# Sequence of Epidermal growth factor receptor (Homo sapiens) (P00533 whole entry, looked up): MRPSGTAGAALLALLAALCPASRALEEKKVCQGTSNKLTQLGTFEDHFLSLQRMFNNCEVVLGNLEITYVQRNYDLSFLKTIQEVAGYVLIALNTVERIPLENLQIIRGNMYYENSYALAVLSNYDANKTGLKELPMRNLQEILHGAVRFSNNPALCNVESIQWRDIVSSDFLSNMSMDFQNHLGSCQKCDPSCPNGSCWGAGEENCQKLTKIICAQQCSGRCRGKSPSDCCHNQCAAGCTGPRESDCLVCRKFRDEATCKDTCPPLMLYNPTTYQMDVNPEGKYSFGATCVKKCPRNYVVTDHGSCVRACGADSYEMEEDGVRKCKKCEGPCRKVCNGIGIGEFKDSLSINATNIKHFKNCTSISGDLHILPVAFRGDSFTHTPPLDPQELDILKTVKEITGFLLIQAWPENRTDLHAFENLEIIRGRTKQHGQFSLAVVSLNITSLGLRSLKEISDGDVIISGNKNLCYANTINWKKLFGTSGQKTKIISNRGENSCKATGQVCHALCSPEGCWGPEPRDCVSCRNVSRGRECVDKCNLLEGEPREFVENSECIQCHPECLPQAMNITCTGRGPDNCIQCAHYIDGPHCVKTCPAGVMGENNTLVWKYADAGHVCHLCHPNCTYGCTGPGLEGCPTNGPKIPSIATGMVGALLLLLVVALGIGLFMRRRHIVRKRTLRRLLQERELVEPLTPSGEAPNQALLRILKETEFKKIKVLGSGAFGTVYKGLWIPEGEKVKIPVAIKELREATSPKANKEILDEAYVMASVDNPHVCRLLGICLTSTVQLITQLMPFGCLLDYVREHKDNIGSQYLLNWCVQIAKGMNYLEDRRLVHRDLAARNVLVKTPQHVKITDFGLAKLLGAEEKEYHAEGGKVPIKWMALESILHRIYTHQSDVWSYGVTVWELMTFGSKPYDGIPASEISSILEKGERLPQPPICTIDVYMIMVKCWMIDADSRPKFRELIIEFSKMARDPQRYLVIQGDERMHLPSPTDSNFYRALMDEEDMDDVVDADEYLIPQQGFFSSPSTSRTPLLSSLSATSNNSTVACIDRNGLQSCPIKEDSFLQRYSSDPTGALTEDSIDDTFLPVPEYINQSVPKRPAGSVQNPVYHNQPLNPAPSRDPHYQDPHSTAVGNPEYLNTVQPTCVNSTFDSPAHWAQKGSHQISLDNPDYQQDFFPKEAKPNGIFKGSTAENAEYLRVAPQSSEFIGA
# [8] = target: Follistatin-related protein 3 (Homo sapiens) (UniProt O95633); experiment: FSTL3 binders on small-molecule microarrays, primary screen, biochemical, small-molecule microarray, 635 nm fluorescence (AID 1105); conditions: FSTL3 binding, higher = more signal;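 further: score merges emission near 667 nm and signal to noise per printed spot across three slides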
# Sequence of Follistatin-related protein 3 (Homo sapiens) (O95633 whole entry, looked up): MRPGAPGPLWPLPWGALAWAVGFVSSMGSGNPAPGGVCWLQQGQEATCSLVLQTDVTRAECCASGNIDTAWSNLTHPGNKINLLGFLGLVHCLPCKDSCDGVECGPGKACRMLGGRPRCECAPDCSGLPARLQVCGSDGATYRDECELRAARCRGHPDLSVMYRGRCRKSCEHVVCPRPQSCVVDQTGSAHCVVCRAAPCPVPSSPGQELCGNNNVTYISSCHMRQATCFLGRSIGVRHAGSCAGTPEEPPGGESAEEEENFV
# [9] = target: Dickkopf-related protein 1 (Homo sapiens) (UniProt O94907); experiment: DKK1 binders on small-molecule microarrays, primary screen, biochemical, small-molecule microarray, 635 nm fluorescence scan (AID 1106); conditions: DKK1 binding, higher = more signal;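 further: score merges emission near 667 nm with signal to noise over three replicate slides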
# Sequence of Dickkopf-related protein 1 (Homo sapiens) (O94907 whole entry, looked up): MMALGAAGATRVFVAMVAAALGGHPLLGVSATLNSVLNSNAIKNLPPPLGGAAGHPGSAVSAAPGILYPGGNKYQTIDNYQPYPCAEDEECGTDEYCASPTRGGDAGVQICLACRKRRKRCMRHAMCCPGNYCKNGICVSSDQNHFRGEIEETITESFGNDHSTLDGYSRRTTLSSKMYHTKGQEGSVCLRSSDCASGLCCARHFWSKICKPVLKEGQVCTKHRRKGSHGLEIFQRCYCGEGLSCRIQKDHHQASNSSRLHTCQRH
# [10] = test system: Inhibin beta A chain (activin A); experiment: INHBA (activin A) binders on microarrays, primary screen, biochemical, small-molecule microarray, 635 nm fluorescence scan (AID 1107); conditions: small-molecule microarray binding, higher = more signal;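 further: mouse activin A protein probed at 4.33 µg/mL on printed slides; score merges bound-protein fluorescence near 667 nm with spot signal-to-noise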
# [11] = test system: Human papillomavirus type 1a protein E7 (residues 44-93); experiment: HPV1a E7 fragment binders on microarrays, primary screen, biochemical, small-molecule microarray, residues 44-93, 635 nm fluorescence (AID 1108); conditions: small-molecule microarray binding, fluorescence 635 nm; higher = more signal;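 further: E7 fragment applied at 1 µg/mL in TBST for 1 h at 4 C; score combines spot fluorescence with its signal to noise ratio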
# [12] = modulators of HCV replicon luciferase signal, primary screen, HCV replication inhibitor project, Huh7 cells, luciferase reporter (AID 1109); conditions: 48 h, higher = more signal;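 further: huh7 hepatoma cells harbouring a luciferase neomycin HCV replicon reporter; luciferase luminescence as measure of HCV replicon replication; test concentration not given here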
# [13] = target: Left-right determination factor 2 (Homo sapiens) (UniProt O00292); experiment: LEFTY2 binders on small-molecule microarrays, primary screen, biochemical, small-molecule microarray, 635 nm fluorescence scan (AID 1110); conditions: LEFTY2 binding, higher = more signal
# Sequence of Left-right determination factor 2 (Homo sapiens) (O00292 whole entry, looked up): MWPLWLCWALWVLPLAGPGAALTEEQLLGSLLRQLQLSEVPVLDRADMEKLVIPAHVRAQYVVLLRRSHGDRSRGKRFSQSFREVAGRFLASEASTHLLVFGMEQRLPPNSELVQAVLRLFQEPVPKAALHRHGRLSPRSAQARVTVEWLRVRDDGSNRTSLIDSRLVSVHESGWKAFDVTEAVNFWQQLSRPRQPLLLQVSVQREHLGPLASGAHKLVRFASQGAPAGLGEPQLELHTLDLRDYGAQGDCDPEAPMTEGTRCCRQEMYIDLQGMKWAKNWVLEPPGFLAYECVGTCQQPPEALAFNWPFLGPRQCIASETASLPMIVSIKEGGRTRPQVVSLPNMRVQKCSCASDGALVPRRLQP
# [14] = target: Calmodulin-1 (Homo sapiens) (UniProt P0DP23); experiment: CALM1 binders on microarrays, EGTA buffer, profiling panel, biochemical, small-molecule microarray, Cy5-labelled CALM1 (AID 1111); conditions: Cy5-CALM1 binding fluorescence, higher = more signal;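 further: labelled calmodulin applied in Tris saline Tween buffer holding calcium plus EGTA and DTT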
# [15] = target: Calmodulin-1 (Homo sapiens) (UniProt P0DP23); experiment: calcium-bound CALM1 binders on microarrays, profiling panel, artefact control for SMM control-protein annotation, biochemical, small-molecule microarray, Cy5-labelled CALM1, plus calcium (AID 1112); conditions: Cy5-CALM1 binding fluorescence, higher = more signal;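 further: score merges spot fluorescence with signal to noise from triplicate slides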
# [16] = small-molecule microarray binders of probe aWnt5a, primary screen, biochemical, biotinylated probe, 635/667 nm fluorescence (AID 1113); conditions: higher = more signal;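 further: score merges 667 nm fluorescence intensity with signal-to-noise per printed feature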
# [17] = small-molecule microarray binders of probe aShh, primary screen, biochemical, biotinylated probe, 635/667 nm fluorescence (AID 1114); conditions: higher = more signal;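 further: probe is biotin-labelled aShh protein from a stem cell growth factor screen; measures binding of labelled protein to compounds printed on the slide; score merges feature fluorescence at 667 nm with signal-to-noise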
# [18] = small-molecule microarray binders of probe aNog, primary screen, biochemical, biotinylated probe, 635/667 nm fluorescence (AID 1115); conditions: higher = more signal;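 further: probe is biotinylated aNog protein used at 0.15 µg/mL for 1 h at 4 C; z-score combines 667 nm fluorescence of each spot with its signal to noise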
# [19] = target: Torsin-1A-interacting protein 1 (Homo sapiens) (UniProt Q5JTV8); experiment: LAP1 binders from COS7 cell lysate, primary screen, small-molecule microarray, 635/667 nm fluorescence (AID 1116); conditions: COS7-hLAP1 lysate binding, 635 nm fluorescence, higher = more signal
# Sequence of Torsin-1A-interacting protein 1 (Homo sapiens) (Q5JTV8 whole entry, looked up): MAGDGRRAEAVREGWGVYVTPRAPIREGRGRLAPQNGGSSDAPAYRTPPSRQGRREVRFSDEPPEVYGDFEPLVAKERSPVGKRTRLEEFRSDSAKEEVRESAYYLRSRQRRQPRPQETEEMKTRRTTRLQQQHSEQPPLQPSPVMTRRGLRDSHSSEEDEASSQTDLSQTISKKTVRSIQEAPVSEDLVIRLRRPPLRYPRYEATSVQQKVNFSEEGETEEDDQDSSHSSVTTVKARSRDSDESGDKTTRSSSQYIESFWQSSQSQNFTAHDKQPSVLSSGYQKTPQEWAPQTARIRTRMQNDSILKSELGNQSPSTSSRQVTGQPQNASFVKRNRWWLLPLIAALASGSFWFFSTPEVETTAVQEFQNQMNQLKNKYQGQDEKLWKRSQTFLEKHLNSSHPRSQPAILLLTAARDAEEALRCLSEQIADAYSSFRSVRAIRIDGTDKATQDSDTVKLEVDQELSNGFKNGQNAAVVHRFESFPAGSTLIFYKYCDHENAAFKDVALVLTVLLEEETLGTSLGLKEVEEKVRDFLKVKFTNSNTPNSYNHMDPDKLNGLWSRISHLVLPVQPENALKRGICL
# [20] = target: Alpha-bungarotoxin (Bungarus multicinctus) (UniProt P60615); experiment: alpha-bungarotoxin binders on microarray, profiling panel, artefact control for SMM control protein annotation, biochemical, small-molecule microarray, Alexa647 label, 635/667 nm fluorescence (AID 1117); conditions: alpha-BTX-A647 binding fluorescence, higher = more signal
# Sequence of Alpha-bungarotoxin (Bungarus multicinctus) (P60615 whole entry, looked up): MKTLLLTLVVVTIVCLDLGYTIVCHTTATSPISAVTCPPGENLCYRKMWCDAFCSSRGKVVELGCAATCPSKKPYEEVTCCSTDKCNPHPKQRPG
SMILES,composite z-score [1],composite z-score [2],composite z-score [3],z-score [4],composite z-score [5],composite z-score [6],composite z-score [7],composite z-score [8],composite z-score [9],composite z-score [10],composite z-score [11],z-score [12],composite z-score [13],composite z-score [14],composite z-score [15],composite z-score [16],composite z-score [17],composite z-score [18],composite z-score [19],composite z-score [20]
CCOC(=O)C[C@H]1[C@H](OC(=O)c2ccc(C(=O)c3ccccc3)cc2)[C@@H](NC(=O)Cc2ccc(OC)cc2)c2cc(OCCCO)ccc2N1C(=O)Cc1ccc(OC)cc1,0.276,0.676,0.949,-1.52 (inactive),0.371,0.283,-0.137,0.321,-0.177,0.962,1.06,-1.06,0.39,1.31,0.655,-0.0643,-0.156,1.1,0.743,0.978
CO[C@H]1O[C@H](CO)[C@@H](OC(=O)Nc2ccccc2)[C@H](OC(=O)Nc2ccc3c(c2)OCO3)[C@H]1OC(=O)Nc1ccc2c(c1)OCO2,1.59,0.666,0.757,-0.618 (inactive),0.729,0.741,-0.242,0.292,0.0894,0.798,0.538,-1.04,0.452,1.65,-0.617,0.0973,0.0898,1.19,1.51,0.485
COc1ccc([Si](C)(C)[C@H]2[C@H](CC(=O)N3Cc4ccccc4C[C@H]3CO)O[C@@]3(C(=O)N(Cc4cccc(N5C(=O)COc6ccccc65)c4)c4ccccc43)[C@@H]2C)cc1,1.18,-0.225,-0.261,-1.72 (inactive),0.818,0.52,1.13,1.26,1.12,1.23,0.354,-3.73,0.818,0.191,-0.185,0.0094,0.0637,-0.0118,0.7,1.87
CO[C@H]1O[C@H](CO)[C@@H](OC(=O)CCc2ccccc2)[C@@H]2OC(=O)[C@H](Cc3ccccc3)C/C=C/C[C@@H](Cc3ccccc3)C(=O)O[C@@H]12,0.489,-0.332,0.268,-0.87 (inactive),-0.135,-1.24,-0.938,-0.861,-0.844,1.17,-0.673,-1.31,-0.0637,-0.879,-0.123,-0.106,-0.471,0.248,0.108,-0.75
O=C1c2ccccc2C(=O)c2cc([C@H]3Oc4ccccc4S(=O)(=O)N4CCC[C@@H]34)ccc21,-1.12,-0.108,0.461,-0.833 (inactive),-0.439,-0.896,-0.727,-1.02,0.11,1.09,-1.1,-2,-0.148,-0.94,0.812,-0.16,-0.214,0.0431,-0.749,-0.744
COCCOC(=O)N1C(=O)[C@@]2(c3cc(C#CC4(O)CCCCCC4)ccc31)[C@H](C(=O)NC[C@H](O)c1ccccc1)[C@H]1C(=O)O[C@H](c3ccccc3)[C@H](c3ccccc3)N1[C@@H]2c1ccccc1OCCO,1.27,0.145,0.348,-0.747 (inactive),1.15,1.31,0.479,1.33,0.95,0.158,0.726,-2.56,0.678,1.18,0.0465,-0.129,0.699,-0.0939,0.945,1.45
CC(C)[C@@H](C(=O)O)n1cc(-c2ccccn2)nn1,-0.0369,0.98,0.33,-0.015 (inactive),0.0739,0.428,0.278,0.0231,0.418,0.805,0.465,-0.187,0.249,0.51,0.556,-0.0216,0.0039,-0.195,0.539,0.703
CO[C@H]1O[C@H](CO)[C@@H](OC(=O)Nc2ccccc2)[C@H](OC(=O)Nc2ccccc2-c2ccccc2)[C@@H]1OC(=O)Nc1ccccc1-c1ccccc1,1.36,0.318,0.464,-1.05 (inactive),1.19,1.32,0.561,1.16,0.621,0.522,0.781,-3.09,0.986,1.95,0.357,0.131,1.85,1.59,1.1,2.77
COCCOC(=O)N1C(=O)[C@@]2(c3ccccc31)[C@H](C(=O)Nc1nc3ccccc3s1)[C@H]1C(=O)O[C@H](c3ccccc3)[C@H](c3ccccc3)N1[C@@H]2c1ccc(O)cc1,1.05,0.356,0.361,-1.56 (inactive),0.998,1.29,0.534,0.775,0.709,0.927,1.1,-2.04,1.02,1.74,1.07,0.0044,0.489,0.134,0.94,2.07
C=CCC(OC(C)=O)[C@@H]1[C@@H](N(Cc2cccc3ccccc23)C(=O)Cc2ccc(OC)cc2)c2cc(OCCCO)ccc2N1C(=O)Cc1ccc(OC)cc1 (stereo not given in full),-0.247,0.199,0.373,-0.768 (inactive),-0.0161,-0.45,0.015,-0.134,0.0484,1.21,-0.05,0.217,0.119,-0.294,0.14,-0.014,-0.153,0.277,-0.0539,0.476
CC(C)C[C@@H]1NC(=O)[C@@]23C(=O)N[C@@H](Cc4ccccc4)C2[C@H](C)[C@@]2(C)O[C@H]2C3/C=C/CC/C=C/CNC(=O)[C@@H](C)NC1=O (stereo not given in full),0.624,-0.246,-0.722,-0.585 (inactive),1.39,0.374,0.732,1.07,0.81,1.29,-0.211,0.42,0.575,-0.643,-1.39,-0.154,-0.229,0.117,-0.152,-0.195
